Pf Dd2 growth = inhibitors of Plasmodium falciparum Dd2 growth; P. falciparum Dd2 growth, SYBR Green, 72 h; Potency, µM (highest dose often 28.9 µM), usual class: inhibitors; 4.3% of 120,000 active; AID 1347417; active means well fitted inhibition curve with a large enough effect; further: nearly all actives have a fitted effect of over 65% in size
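Readout: SYBR Green fluorescence, 485 nm excitation, 535 nm emission, after ~16 h lysis at 37C. Before that, Dd2-infected red cells (2.5% hematocrit) grew 72 h with compound, 29 uM top final concentration.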
Hits are given with their value; - = inactive; ! = not confirmed by another sample; [ ] = another dose, or the depositor's remark. The full list was thinned out, with hits kept by preference.

SMILES	Pf Dd2 growth
O=C(CCS(=O)(=O)c1ccccc1)N(Cc1cccnc1)c1nc2ccc(Cl)cc2s1	-
CCOC(=O)COc1ccc(/C=C(\C#N)c2nc3ccc(C)cc3[nH]2)cc1OC	-
O=C(COc1ccccc1)Nc1ccc(-c2nnc3n2CCCC3)cc1	10µM
Cc1nn(-c2ccc(F)cc2)c(Oc2cccc(F)c2)c1CCC(=O)N1CCSCC1	7.9µM
CC(=O)N1CC2(Cc3ccccc31)CN(C(=O)N(C)C)C2	-
CC(=O)N1CC[C@H](c2nnc(Cc3c[nH]c4ccccc34)o2)C1	-
CCN(CC)CCCNC(=O)c1ccc2nc(N3CCCCC3)sc2c1	-
CC(=O)c1ccc(N2CCN(C(=O)c3cc4n(n3)CC(c3ccc(Cl)cc3)OC4)CC2)cc1 (centres undefined)	-
COc1ccc(C(=O)N2CCC3(C2)C(=O)N(CCc2ccccc2)c2ccccc23)cc1 (centres undefined)	8.9µM!
O=C(Cn1c(=O)oc2ccccc21)NC1CCCN(CCCc2ccccc2)C1 (centres undefined)	-
Cc1ccc(C(=O)N[C@H]2CO[C@H]3[C@@H]2OC[C@@H]3n2cc(CN(C)Cc3ccccc3)nn2)cc1	-
Oc1ccc(Cl)cc1Nc1nc2ccccc2n2cnnc12	-
CCCn1c(C)cnc1CC1CCN(C(=O)c2c(C)noc2C)CC1	-
COc1ccc(-c2nc(CSCC(=O)N3CCN(c4ccccc4F)CC3)c(C)o2)cc1	6.3µM
CN(Cc1cccnc1)C1CN(C(=O)C2CCCC2)C1	-
CC(C)CN1CCC(O)(c2csc(CN3CCOCC3)n2)CC1	-
COc1cc(CNCCc2ccc(Cl)cc2)ccc1OCC(O)CN1CCOCC1 (centres undefined)	11µM
Cc1ccc(-n2c3c(c(=O)[nH]c2=O)C(NS(=O)(=O)c2ccc(Cl)cc2)(C(F)(F)F)C(=O)N3)cc1 (centres undefined)	8.9µM
CCOC(=O)c1sc(N2C(=O)c3oc4cc(C)c(C)cc4c(=O)c3C2c2cccc(O)c2)nc1C (centres undefined)	-
COc1ccc(C2Cn3nnc(-c4noc(CCc5cccc(OC)c5)n4)c3CO2)cc1 (centres undefined)	-
CN1CCN(c2nc3c(c(=O)[nH]2)CCN(Cc2ccc(Br)s2)CC3)CC1	-[5.79 µM]
O=C(CC1CCCN(c2cnn(CC3CC3)c(=O)c2)C1)N1CCN(c2ccccc2)CC1 (centres undefined)	-
CCCC1=Nc2cc(C(=O)NCCc3ccc(OC)cc3OC)ccc2Sc2ccccc21	-
CCCCOc1ccc(C(=O)NCCc2sc(-c3ccc(OC)c(OC)c3)nc2C)cc1	-
O=C(c1ccncc1)N1CCC2(CC1)NCCc1c2[nH]c2ccccc12	-
SMILES	Pf Dd2 growth
CCc1cc(NCc2nc(-c3ccncc3)n[nH]2)n2nc(C)c(C)c2n1	-
COc1cccc(-c2noc(CC3CCN(C(=O)c4ccc(F)c(F)c4)CC3)n2)c1	-
CNC(=O)C1CCC(Cn2c(=O)c3sccc3n(CC(=O)N3CCCCC3C)c2=O)CC1 (centres undefined)	-
CC(=O)c1cc(CN2CCC3(CC2)C(C(=O)O)CC(=O)N3C)n(C)c1 (centres undefined)	-
FC(F)(F)c1cccc2c(N3CCC4(CCCN4Cc4ncc[nH]4)CC3)ccnc12	10µM
O=C1CCCCC(CNC(=O)c2cn[nH]c2-c2ccccc2)N1 (centres undefined)	-
CCOC(=O)C[C@@H]1C[C@@H](C(C)C)[C@H](CNS(=O)(=O)c2ccc(OC)cc2)C=C1C	-
C[S+](=O)([O-])N1Cc2ccccc2CC2(CCCN(CCc3ccccc3)C2)C1 (centres undefined)	-
O=C1NCCN1C1CCN(Cc2ccc(C(F)(F)F)cc2)CC1	-
CC1=C(C(=O)OCC2CCCCC2)C(c2cccc(Cl)c2Cl)CC(=O)N1 (centres undefined)	-
COc1cccc(CNCC2(COc3ccccc3)C[C@@H](O)[C@@H](O)C2)c1 (some centres undefined)	3.98µM
O=C(Cc1cccc(F)c1)NCCC1CCN(C(=O)Nc2ccccc2)CC1	-
COc1ccc(-c2nc3c(c(-c4ccccc4)n2)CN(C(=O)c2cccc(Cl)c2)CC3)cc1	-
Clc1ccc(Nc2cnc3ccc(-c4ccccc4)nn23)nc1	-
CCC(=O)Nc1ccccc1-c1nc2ccccc2n(CC(=O)Nc2ccccc2OC)c1=O	-
COc1ccc(C(=O)N2CCc3nnc([C@@H]4C[C@@H](O)CN4C(C)C)n3CC2)cn1	-
Cc1ccc(CN2CCN(C(=O)c3ccc4c(c3)C(O)CCCCCN4C)CC2)cc1 (centres undefined)	13µM
COc1ccc(-c2ccc3c(N)c(C(=O)Nc4cccc(C)c4)sc3n2)cc1	-
COCc1noc(CCNC(=O)c2cc(S(N)(=O)=O)ccc2F)n1	-
Cc1ccc(C(=O)Nc2cc(-c3cn4cccnc4n3)ccc2C)cc1C	-
O=C(CC1CCCC1)N1CCC2(CC1)CC(N(C(=O)c1ccccc1)C1CC1)CCO2 (centres undefined)	-
CN1CCC(Oc2ccc(C(=O)N3CCOCC3)cn2)CC1	-
COc1ccc(NC(=O)NC[C@H]2Cn3cc(-c4ccc(C)cc4)nc3CO2)cc1	2.5µM
O=C(Cc1ccc(F)cc1)N1CC(F)(F)C[C@H]1c1nc(C2CC2)no1	-
COc1cccc(C2NC(=O)c3n[nH]c(-c4cccs4)c32)c1 (centres undefined)	-
SMILES	Pf Dd2 growth
Cc1ccc2nc(N(Cc3cccnc3)C(=O)CCS(=O)(=O)c3ccccc3)sc2c1	-
Cc1ccc(Cl)cc1N(C)C(=O)c1cc2c(Cl)nc3ccccc3c2s1	-
Cc1ccc(C(=O)N2CCC3(CC2)NC(=O)N(c2ccccc2)N3)cc1C	-
Cc1ccc(C(C)(C)C)c(OCC(=O)NCCc2nc3ccccc3[nH]2)c1	-
O=C(NCCc1ccc(Cl)cc1)C1CCc2nnc(C3CCN(C(=O)C4CC4)CC3)n21 (centres undefined)	-
Cc1nc(-c2ccccc2)sc1-c1ccc(SCC(=O)NCc2ccc(Cl)cc2)nn1	-
O=C(NC1CC1)c1ccccc1OC1CN(Cc2ccc(F)cc2)C1	-
OC1(CN2CCN(CCc3ccccn3)CC2)CCCNC1 (centres undefined)	-
Cc1cc(C(=O)N2CCCC(n3c(C)cnc3C3CC3)C2)n(C)n1 (centres undefined)	-
COc1ccc(-c2csc3ncnc(Nc4cc(OC)cc(OC)c4)c23)cc1	-
CCc1cccc(NC(=O)Nc2ccc3c(c2)N(C)C(=O)c2ccccc2S3)c1	-
Cc1cc(C(=O)N2CCN(c3ccccc3)CC2)c2c(C)nn(-c3cccc(F)c3)c2n1	-
COc1ccc(S(=O)(=O)N(CC(=O)NCc2ccccc2)c2ccc(C)cc2)cc1OC	-
O=C(Cn1cccc1-c1nc(-c2ccccc2)no1)NCc1ccccc1Cl	10µM
O=C(Nc1ccc(F)c(Cl)c1)C1=NO[C@@H]2CN(Cc3cccnc3)C[C@H]12	-
COc1ccc(-c2noc(-c3cccn3CC(=O)Nc3cc(Cl)c(OC)cc3OC)n2)cc1F	-
COC1C(=O)N(c2cccc(F)c2)C12CCN(C(=O)CCc1c[nH]c3ccccc13)CC2 (centres undefined)	7.9µM
O=C(CC1=C2CCCCC2N(Cc2ccccc2)C1=O)NC1CC1 (centres undefined)	-
COc1ccc(CNC(=O)C2CCN(c3nnc(C)c4c(C)n(-c5ccc(C)cc5)nc34)CC2)cc1	7.94µM
COc1ccc(C(=O)N[C@@H]2CCC[C@@H]2C(=O)NCc2ccc3c(c2)OCO3)cn1	-
CC(C)CC(=O)N1CCCC(c2nc(-c3ccccc3)no2)CCNC(=O)CC1 (centres undefined)	-
CCOCCCN(Cc1ccco1)C(=O)c1cc2c(=O)[nH]c3ccc(C)cc3c2s1	10µM

High-throughput results deposited in PubChem BioAssay by National Center for Advancing Translational Sciences (NCATS).
